Experiment [1] in a line: qHTS for Inhibitors of Plasmodium falciparum (GB4) proliferation (AID 504315). Also: nearly all actives have a fitted effect of over 50% in size. Also: potency is read from the fitted curve at half-maximal effect. An outline of the steps: (§1)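 Erythrocytes infected with P. falciparum line (0.3% parasitemia, 2.5% hematocrit final) incubated with compounds 72 h at 37 °C, 5% CO2; SYBR Green lysis buffer added, fluorescence read next day. Normalized to 0.29 uM artemisinin and DMSO.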
Experiment [2] is described as follows: qHTS for Inhibitors of Plasmodium falciparum (7G8) proliferation (AID 504316).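 Also: series mostly up to about 6.7 µM; 0% = DMSO vehicle and -100% = 0.29 µM artemisinin full kill; nearly all actives have a fitted effect of over 65% in size.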 An outline of the steps:
as §1
Background: qHTS replaces the single test concentration by a dilution series.

Experiment [3] in a line: qHTS for Inhibitors of Plasmodium falciparum (HB3) proliferation (AID 504318).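 Also: 0% = DMSO vehicle and -100% = artemisinin control; nearly all actives have a fitted effect of over 60% in size.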 An outline of the steps:
as §1

Experiment [4] can be described thus: qHTS for Inhibitors of Plasmodium falciparum (CP250) proliferation (AID 504320).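 Also: plate controls were DMSO vehicle for no effect and 0.29 µM artemisinin control for full effect.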 An outline of the steps: as §1
The target in experiment [5] is Cytochrome P450 3A4 (Homo sapiens) (UniProt P08684). Briefly: qHTS Assay for Activators of Cytochrome P450 3A4 (AID 885). Also: nearly all actives have a fitted effect of over 65% in size. The method, boiled down:
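Quantitative HTS format: compounds preincubated with 20nM human CYP3A4 and Luciferin-PPXE substrate at KM, reaction started by NADPH regeneration, stopped after 60 min, luciferase luminescence read 20 min later.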

Experiment [6] concerns the target Cytochrome P450 2D6 (Homo sapiens) (UniProt P10635). The experiment can be described thus: qHTS Assay for Inhibitors and Substrates of Cytochrome P450 2D6 (AID 891).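 Also: luciferin methyl ether substrate demethylated by CYP2D6 with NADPH regeneration; % is scaled to controls: 0 for no effect and ±100 for the full control effect; nearly all actives have a fitted effect of over 60% in size.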 An outline of the steps: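 Human CYP2D6 (5 nM) with 30 uM Luciferin-ME EGE (at Km) in 100 mM KPO4, compound preincubated 10 min, then NADPH regeneration system for 60 min at room temperature. Luciferin read by luminescence; normalized to 1.43 uM quinidine.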

Experiment [7] addresses Cytochrome P450 2C19 (Homo sapiens) (UniProt P33261). The experiment can be described thus: qHTS Assay for Inhibitors and Substrates of Cytochrome P450 2C19 (AID 899). Also: % is scaled to controls: 0 for no effect and ±100 for the full control effect; nearly all actives have a fitted effect of over 60% in size. The method, boiled down: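 In 50mM KPO4, the reaction held 5nM enzyme and KM-level (10uM) Luciferin-H EGE; it ran 60 min at 37C after NADPH regeneration and a 10 min compound preincubation. Luminescence values were scaled to 57uM ketoconazole as complete inhibition.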

Molecules are shown by their SMILES. A number with no mark means an inactive call. Records with an inconclusive call do not appear. Active and inactive are the calls of the source. Calls follow the shape of the dose curve; as a rule, active = well fitted curve in the direction sought with a large enough effect; inconclusive = small, poorly fitted or top-dose-only effect, or another doubt; inactive = no such curve, though single readings can be large; an effect the other way counts as inactive or inconclusive.

Chain of Cytochrome P450 2C19 (Homo sapiens) (P33261 whole entry, looked up): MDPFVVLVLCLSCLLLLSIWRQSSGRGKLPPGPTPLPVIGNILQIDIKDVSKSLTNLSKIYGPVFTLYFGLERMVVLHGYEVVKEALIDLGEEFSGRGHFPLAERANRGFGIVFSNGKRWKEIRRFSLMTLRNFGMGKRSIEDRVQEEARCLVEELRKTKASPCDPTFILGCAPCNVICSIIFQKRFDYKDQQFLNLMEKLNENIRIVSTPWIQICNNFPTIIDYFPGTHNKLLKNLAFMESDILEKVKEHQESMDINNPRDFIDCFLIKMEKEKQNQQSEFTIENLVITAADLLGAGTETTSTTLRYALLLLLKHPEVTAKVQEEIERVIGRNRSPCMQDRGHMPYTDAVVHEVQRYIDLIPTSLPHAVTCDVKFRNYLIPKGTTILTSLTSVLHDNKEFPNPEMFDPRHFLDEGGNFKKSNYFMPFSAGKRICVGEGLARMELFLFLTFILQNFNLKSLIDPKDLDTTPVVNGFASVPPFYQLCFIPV
Chain of Cytochrome P450 2D6 (Homo sapiens) (P10635 whole entry, looked up): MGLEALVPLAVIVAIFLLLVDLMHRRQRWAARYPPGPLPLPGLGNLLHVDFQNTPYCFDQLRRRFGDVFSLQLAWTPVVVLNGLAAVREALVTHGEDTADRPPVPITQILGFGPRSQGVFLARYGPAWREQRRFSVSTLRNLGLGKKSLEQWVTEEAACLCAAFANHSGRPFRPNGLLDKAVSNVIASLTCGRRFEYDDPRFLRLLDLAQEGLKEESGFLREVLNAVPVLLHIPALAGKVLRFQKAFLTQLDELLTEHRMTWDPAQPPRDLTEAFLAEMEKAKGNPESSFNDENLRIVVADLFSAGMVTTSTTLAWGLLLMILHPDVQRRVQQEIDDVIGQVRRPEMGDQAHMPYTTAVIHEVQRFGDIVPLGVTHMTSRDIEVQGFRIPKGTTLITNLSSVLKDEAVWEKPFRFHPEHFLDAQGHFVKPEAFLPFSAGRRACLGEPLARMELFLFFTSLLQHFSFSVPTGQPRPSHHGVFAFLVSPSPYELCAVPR
Chain of Cytochrome P450 3A4 (Homo sapiens) (P08684 whole entry, looked up): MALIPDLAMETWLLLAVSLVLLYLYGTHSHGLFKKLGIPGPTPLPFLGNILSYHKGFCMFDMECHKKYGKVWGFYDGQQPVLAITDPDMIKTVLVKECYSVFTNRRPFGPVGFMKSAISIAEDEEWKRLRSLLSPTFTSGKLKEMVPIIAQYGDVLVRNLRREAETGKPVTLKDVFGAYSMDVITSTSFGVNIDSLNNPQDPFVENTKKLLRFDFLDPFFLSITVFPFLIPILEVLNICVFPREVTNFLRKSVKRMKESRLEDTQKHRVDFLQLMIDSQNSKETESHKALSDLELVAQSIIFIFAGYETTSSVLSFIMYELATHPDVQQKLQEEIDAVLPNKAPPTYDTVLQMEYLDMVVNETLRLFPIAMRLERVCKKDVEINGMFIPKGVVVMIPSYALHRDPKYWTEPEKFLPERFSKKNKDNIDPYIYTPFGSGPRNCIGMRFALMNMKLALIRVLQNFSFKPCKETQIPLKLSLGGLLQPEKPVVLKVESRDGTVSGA

For the molecule `COC(=O)C1=C(C(=O)OC)[C@@H]2N(Cc3ccccc3)c3ccccc3[C@@]23C[C@@H](C(=O)OC)N(S(=O)(=O)c2ccc(C#N)cc2)C3=N1`, the Potency in experiment [1] was 2130 nM (active).

With `COC(=O)N[C@@H](c1cccc(C)c1)C(C(C)=O)C(=O)OC` (some centres not stated), the Potency result in experiment [1], in experiment [2], in experiment [3] and in experiment [4] was “inactive” throughout.

As to `COC(=O)C[C@H]1c2ccccc2[C@H]2C(=C[C@@H](C)[C@H]3C(=O)N(O)C(=O)[C@H]32)N1C(=O)OC`, the Potency entry in experiment [1], in experiment [2], in experiment [3] and in experiment [4] was “inactive” each time.

Regarding `CCCCCC(=O)c1cc(CC(C(=O)OC)C(=O)OC)cc2cc(OC)c(OC)cc12`, in experiment [5], the activity change, positive = activation was -51.6% [at 11.4 µM]. The Potency result in experiment [6] and in experiment [7] was “inactive” each time.

(Values after PubChem BioAssay (NCATS).)
